Experimental data taken from PubChem BioAssay (NCI).
This is part of a sample that, as a whole, favours compounds with a hit. Of some 83,000 tested, about 20% had one in any assay.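 The endpoint reported here, percent growth, reads 100 for growth as untreated, 0 for no net growth and -100 for all cells dead.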 Unmarked numbers belong to inactive results. Calls of active or inactive are those of the source. The calls were made as follows: active = growth percent below 10; inactive = the rest.

tested on: HL-60(TB) leukemia; assay: NCI-60 one-dose screen, 48 h (100 = growth as untreated, 0 = no growth, -100 = all killed); conditions: 10 µM unless noted

| Compound | growth |
| --- | --- |
| C=C1C(=O)O[C@H]2[C@H]1CC/C(CNC(=O)/C=C/c1ccccc1)=C\CC[C@@]1(C)O[C@@H]21 | -31.3% (active) |
| COc1ccccc1Cn1cc2c(c1-c1ccccc1)CCc1cnoc1-2 | 19.4% |
| COc1ccc(/C=C2\c3cc(OC)c(OC)c(OC)c3CC[C@@H]2O)cc1F | -22.4% (active) |
| O=C1CN(CCN2CC(=O)N(Cc3ccccc3)C(=O)C2)CC(=O)N1Cc1ccccc1 | 97.7% |
| O=C1Nc2c(ccc(Cl)c2Cl)/C1=C/c1cc(Br)c(O)c(Br)c1 | 33% |
| C=C1C(=O)O[C@H]2[C@H]1CC/C(COC(=O)NCc1ccc(Cn3c(=O)sn(CCCl)c3=O)cc1)=C\CC[C@@]1(C)O[C@@H]21 | -21.4% (active) |
| CCCCNCCCN(CCCC)CCCNCCCC | 98.5% |
| O=c1[nH][n+](-c2ccc(Cl)cc2)no1 | 24.9% |
| COC(=O)c1c2c(c(C)[n+]([O-])c1C)C(=O)C=C(NCc1ccc(Cl)cc1)C2=O | -30.5% (active) |
| COc1cc(/C=C/C(=O)c2ccc(Cl)cc2)cc(CN2CCCCC2)c1O | 94.2% |
| O=C(O)CSCc1nc2ccccc2[nH]1 | 136% |
| COc1ccc(C(=O)COc2cccc(/C=C3\CSc4ccc(Cl)cc4C3=O)c2)cc1 | 81.8% |
| CCCCCCN(CCCCCC)CCC(O)c1ccc2ccccc2c1 (stereo not given) | 42.4% |
| CNC(=O)c1cccc(Cn2nc(C)c(NC(=O)c3ccc(COc4ccc(C(F)(F)F)cc4C)cc3)c2C)c1 | 47.1% |
| CN(C)c1nc(-c2cccs2)n2nc(-c3ccco3)cc2n1 | 95.3% |
| COc1ccc(C(=O)c2sc3nc4c(c(-c5cccnc5)c3c2N)CCCC4)cc1OC | 86.6% |
| COc1ccc(/C=C\c2cc(OC)c(OC)c(OC)c2)cc1OC(=O)c1cccc(Cn2cc(CCOC(=O)[C@H](N)Cc3cn(C)c4ccccc34)nn2)c1 | -42.7% (active) |
| COc1c(C(NC(=O)c2ccccc2)c2sccc2C)cc(Cl)c2cccnc12 (stereo not given) | 96.1% |
| O=C1/C(=C/c2ccccc2)COc2ccc(O)cc21 | 33.9% |
| Cc1nnc2c(Cc3ccccc3)nc3ccccc3n12 | 95.7% |

| Compound | growth |
| --- | --- |
| COc1ccc(CNc2c3ccccc3nc3ccccc23)c(OC)c1 | 36.9% |
| Nc1nc(-c2cc3c(cc2Cl)NC(=O)/C3=C/c2ccccc2)cs1 | 47% |
| CCOC(=O)c1c(C)nc2ccccc2c1/C=C/c1cccs1 | 87.3% |
| CCN(CC)CCNc1ccc(CO)c2oc3cc(Cl)ccc3c(=O)c12 | 111% |
| CN(C)c1ccc(C2(Cl)c3ccccc3N(C)c3ccccc32)cc1 | 17.5% |
| CC1=NNC(=O)C1C (stereo not given) | 124% |
| Nc1cc(C(=O)NC[C@H]2CN(c3ccc(N4CCC(C(=O)O)CC4)cc3)C(=O)O2)ccc1Cl | 97.9% |
| O=S1(=O)c2ccccc2Oc2ccccc21 | 89.5% |
| O=C(Nc1ccc2[nH]c3ccccc3c2c1)c1ccccc1Cl | 9.41% (active) |
| O=C1c2cc3c(cc2-c2c1c1ccc(F)cc1c(=O)n2CCCN1CCOCC1)OCO3 | 13.7% |
| CC[C@@]1(OC(=O)CN(C)C)C(=O)OCc2c1cc1n(c2=O)Cc2cc3c(N)cccc3nc2-1 | -2.25% (active) |
| O=C1/C(=C\c2cccn2Cc2ccc(F)cc2)c2ccccc2N1c1c(Cl)cccc1Cl | 96.5% |
| OC(c1cc(-c2ccc(Cl)cc2)nc2c(Cl)cccc12)C1CCCCN1 (stereo not given) | -67% (active) |
| Nc1nnc(-c2ccc3ccccc3c2O)o1 | 102% |
| CC(C)C(=O)c1ccc(Cl)s1 | 99.9% |
| CCCCCN1C=C/C(=C\C(=O)n2ccc3ccccc32)c2ccccc21 | 103% |
| CC(=Nc1ccccc1)C1=C(O)C(Cc2ccccc2)NC1=O (stereo not given) | -52.3% (active) |
| COc1cc(/C=C/c2nnc(-c3cc(-c4ccccc4)n[nH]3)o2)cc(OC)c1OC | 75.1% |
| Cc1ccc2nc(-c3c(CCCO)noc3N)[nH]c(=O)c2c1 | 89.8% |
| CC1(C)CC(=O)c2c(ccc(C(=O)C[C@@H](N)CO)c2N)O1 | 35.7% |
